# Source: PubChem BioAssay
# The list is not random: actives were taken first. Their share in the collection is about 1.5%.
# BCLXL inh: inhibitors of human Bcl-xL, primary screen, biochemical, fluorescence polarization, HTS; actives 0.7% (n = 320,000); inhibition, % at 10.9 µM; GST-Bcl-xL / FITC-Bim BH3 peptide fluorescence polarization; Bcl-2-like protein 1 (Homo sapiens), Q07817;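 active = inhibition above the mean of all tested compounds plus 3 SD, cutoff set per campaign, cut at about 30% in these data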;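 also: 0% = DMSO wells and 100% = unlabeled Bim-BH3 peptide competitor; inhibitors lower millipolarization by displacing the labeled peptide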
# Target sequence (Q07817 whole entry, looked up): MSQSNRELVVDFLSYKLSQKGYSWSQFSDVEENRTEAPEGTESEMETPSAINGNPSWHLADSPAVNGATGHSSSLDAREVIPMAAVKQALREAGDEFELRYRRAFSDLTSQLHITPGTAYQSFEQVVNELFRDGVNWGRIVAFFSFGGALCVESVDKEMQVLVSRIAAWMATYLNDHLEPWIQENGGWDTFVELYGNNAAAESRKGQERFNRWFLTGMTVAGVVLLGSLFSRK
# GLD-1 RNA inh: GLD-1/TGE RNA complex disruptors, primary screen, biochemical, fluorescence polarization. purified GLD-1 + fluorescein TGE RNA. Female germline-specific tumor suppressor gld-1 (Caenorhabditis elegans), Q17339. actives 0.44% (n = 320,000). inhibition, % at 5.96 µM. AID 2280, 2010;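 active = percent inhibition above a per-plate cutoff, the plate mean of test compounds plus 3 SD, cut at about 30% in these data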;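 also: 0% = DMSO wells with GLD-1 and probe and 100% = wells lacking GLD-1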
# MCL1-BIM inh: inhibitors of MCL1 binding to BIM-BH3, primary screen, biochemical, fluorescence polarization; Induced myeloid leukemia cell differentiation protein Mcl-1 (Homo sapiens), Q07820; GST-MCL1 / FITC-Bim-BH3 fluorescence polarization; inhibition, % at 10.9 µM; actives 0.68% (n = 320,000);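 active = inhibition above the mean inhibition of all tested compounds plus 3 SD, set per campaign, cut at about 40% in these data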;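 also: 0% = DMSO wells and 100% = unlabeled Bim-BH3 peptide control; higher means more loss of mP so more displacement of Bim peptide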
# Target sequence (Q07820 whole entry, looked up): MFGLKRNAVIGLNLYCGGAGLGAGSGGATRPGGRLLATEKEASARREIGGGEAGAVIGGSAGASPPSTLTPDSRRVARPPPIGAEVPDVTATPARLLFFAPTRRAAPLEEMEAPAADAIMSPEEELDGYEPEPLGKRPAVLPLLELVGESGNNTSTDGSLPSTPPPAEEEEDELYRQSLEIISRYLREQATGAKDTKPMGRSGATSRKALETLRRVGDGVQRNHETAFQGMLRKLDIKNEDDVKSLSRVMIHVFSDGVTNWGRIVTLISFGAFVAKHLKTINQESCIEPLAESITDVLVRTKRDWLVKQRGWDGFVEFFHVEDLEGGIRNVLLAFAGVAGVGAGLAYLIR
# IDE act: human IDE activators in live cells, primary screen, fluorescence polarization, HEK cells, FAbeta-B substrate; AID 493087, 2011; FAbeta-B cleavage; 0% vehicle, 100% cell-free pure enzyme wells; activation, % at 5.96 µM; actives 0.073% (n = 340,000);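 active = activation above the mean of all tested compounds plus 3 SD, set per screening campaign, cut at about 17% in these data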
# IDE cell inh: human IDE inhibitors in live cells, primary screen, fluorescence polarization, HEK cells, FAbetaB substrate | Insulin-degrading enzyme (Homo sapiens), P14735 | FAbetaB cleavage | inhibition, % at 5.59 µM | actives 0.41% (n = 320,000) | AID 434962, 2010;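 active = percent inhibition above the average of all tested compounds plus 3 SD, set per screening campaign, cut at about 16% in these data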;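 also: IDE supplied by intact live HEK cells; FP after avidin binding of uncleaved biotin substrate so inhibition keeps polarization high; 0% = DMSO wells and 100% = 60 µM reference IDE inhibitor Ii1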
# MEX-5 binding: MEX-5 zinc finger RNA-binding disruptors – biochemical, C. elegans, fluorescence polarization, MLPCN library, primary screen | actives 0.38% (n = 300,000) | Zinc finger protein mex-5 (Caenorhabditis elegans), Q9XUB2 | MEX-5/FITC-TCR2 RNA binding; hits give low values | activity score (negative = inhibition of binding), % at 10 µM;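 active = inhibition past about -25% in most replicates, and total fluorescence under double the plate's negative control median, limit read from the data; inconclusive = replicates evenly split on the limit, or fluorescence at least double controls; inactive = too little inhibition in most replicates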;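 also: 0% = DMSO and -100% = 5 µM competing unlabeled TCR2 RNA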
# BCLXL inh confirm: Bcl-xL inhibitors blocking Bim BH3 binding, confirmation, counter-screen for MCL1 inhibitor project, biochemical, fluorescence polarization. shares compounds with MCL1-BIM inh. GST-Bcl-xL / FITC-Bim BH3 peptide FP binding. inhibition, % at 10.9 µM. actives 54% (n = 1,700). AID 2166, 2009;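 active = inhibition above a cutoff equal to the mean inhibition of all tested compounds plus 3 SD, cut at about 30% in these data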;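 also: 0% = DMSO wells and 100% = unlabeled Bim BH3 control peptide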
# MCL1 BIM confirm: inhibitors of MCL1 binding to BIM-BH3, confirmation, biochemical, fluorescence polarization, triplicate | shares compounds with MCL1-BIM inh | GST-MCL1 / FITC-Bim-BH3 fluorescence polarization | inhibition, % at 10.9 µM | actives 61% (n = 1,700);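 active = inhibition above the average of all tested compounds plus 3 SD, cut at about 40% in these data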;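 also: 0% = DMSO wells and 100% = unlabeled Bim-BH3 control peptide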
# Numbers without * were called inactive; ? = inconclusive; · = no result given; + = active, no number.
SMILES,BCLXL inh,GLD-1 RNA inh,MCL1-BIM inh,IDE act,IDE cell inh,MEX-5 binding,BCLXL inh confirm,MCL1 BIM confirm
Cc1cc(SCC(=O)N/N=C/c2ccc(O)c(O)c2O)c(C)cc1Br,15,11,51*,-10,-9,1,7,34
COc1ccc(OC)c2[nH]c(=O)c(CCNS(=O)(=O)c3ccc(Cl)cc3)cc12,1,-11,44*,1,-1,·,6,3
Cc1cc(C)cc(NC(=O)COC(=O)c2cccc(S(=O)(=O)N3CCCCC3)c2)c1,-11,-1,-14,2,3,·,·,·
Cc1cc(=O)oc2cc(NC(=O)C(C)Oc3cccc(Cl)c3)ccc12 (stereo not given),-2,14,-3,8,-4,-3,·,·
Nc1ccc(N)c(C(=O)O)c1,58*,21,101*,7,-2,-9,72*,112*
Cc1ccc(NC(=O)NNC(=O)C2CC(c3cccs3)=NO2)cc1 (stereo not given),0,0,0,1,1,0,·,·
CCc1ccc(-c2cc(C)no2)cc1S(=O)(=O)NC(C)Cc1ccco1 (stereo not given),1,-1,0,4,3,2,·,·
CCNc1ccc(Br)cc(C(=O)/C=C/c2ccc3c(c2)OCO3)c1=O,13,9,47*,3,-2,-4,-26,-45
COc1cc2c(cc1OC)[C@@H](NC(=O)CCC1CCCCC1)[C@H](O)C2,·,·,·,2,·,·,·,·
COc1cccc(NS(=O)(=O)c2ccc3c(c2)C2C=CCC2C(c2ccc(C(=O)O)cc2)N3)c1 (stereo not given),26,15,58*,2,-5,-66*,29,46*
CC(=O)N/C(=C\c1ccccc1)C(=O)OCC(=O)Nc1cc(S(=O)(=O)N(C)C)ccc1Cl,·,·,·,4,·,·,·,·
CCCCn1c(N)c(Br)c(=O)[nH]c1=O,3,-7,-2,2,2,-3,·,·
COc1ccc(C2=CC(c3ccc(OC)c(OC)c3)n3nnnc3N2)c(OC)c1 (stereo not given),23,16,17,0,-2,-8,·,·
Cc1c(O)ccc2c(O)c(NC(=O)c3ccc4c(c3)CCC(C)(C)O4)c(=O)oc12,3,-1,2,4,-1,-1,·,·
COC(=O)c1cc2n3ccccc3c(C)c(-c3ccccc3)c-2c1C(=O)OC,110*,86*,119*,-5,11,?,111*,140*
CCC1(C(=O)OC)NC(c2ccccc2OC)C2C(=O)N(C)C(=O)C21 (stereo not given),58*,11,58*,7,1,-2,3,-3
CCN(CC)C(=O)C1c2ccccc2Oc2ccccc21,195*,169*,+,2,-15,?,91*,126*
CCOc1ccccc1N1CN(C2CCCCC2)CNC1=S,-2,-3,52*,·,-1,·,2,3
Cc1ccc(N2C(=O)[C@@H]3[C@H](C2=O)C2c4ccccc4C=CN2[C@@H]3C(=O)c2ccco2)c(C)c1 (stereo not given in full),73*,62*,63*,0,5,5,44*,59*
O=[N+]([O-])c1nn(-c2ccc3c(c2)OCCO3)n(O)c1=NCc1ccc(F)cc1,14,6,16,7,1,0,·,·
O=C(c1nc2ccc(Cl)cn2c1CN1CCCC1)N1CCc2ccccc2C1,57*,37*,67*,1,0,-22,63*,87*
CCOC(=O)c1c(C)[nH]c(C2=NNC(=Nc3ccc(OCC)cc3)SC2)c1C,77*,17,70*,-6,-1,·,21,13
O=C(N/N=C/c1ccncc1)c1cccs1,1,-3,7,1,0,-1,·,·
COc1cc2c(cc1O)CC[n+]1cc3c(OC)c(OC)ccc3cc1-2,2,-6,5,-4,-5,-3,·,·
O=C(CNCc1ccccc1)Nc1ccc(F)cc1,1,7,43*,1,7,3,8,3
SMILES,BCLXL inh,GLD-1 RNA inh,MCL1-BIM inh,IDE act,IDE cell inh,MEX-5 binding,BCLXL inh confirm,MCL1 BIM confirm
CN1CCc2c(C#N)c(N3CCCCC3)nc(NCc3ccccc3)c2C1,15,18,20,-4,-3,0,·,·
C=CCOc1ccc(/C=C2\SC(=Nc3cccnc3)NC2=O)cc1,64*,0,64*,-12,6,-5,65*,74*
CCN(Cc1ccccc1)C(=O)COC(=O)[C@@H]1CCCN1C(=O)c1cccs1,·,4,·,4,0,·,·,·
Cc1ccc(S(=O)(=O)N2CCN(CC(=O)Nc3ccc(N4CCOCC4)cc3)CC2)cc1C,5,7,6,6,0,0,·,·
CCN(CC)C(=O)Cn1cnc2sc(C)c(S(=O)(=O)N3CCC(C)CC3)c2c1=O,0,-1,-1,-3,-1,-14,·,·
CCN1C[C@@H]2[C@@H]3C(=O)N(Cc4ccccc4)C(=O)[C@@H]3[C@](C)(C(=O)OC)N2C1=NC,·,·,·,-1,·,·,·,·
O=C(NCc1ccco1)c1c2c(nc3ccccc13)CCC2,22,10,58*,8,5,-1,30,68*
O=C(Nc1ccc(F)cc1F)c1noc2c1CCC2,12,4,47*,5,4,0,19,66*
Cc1cc(C(=O)COc2cccc3cccnc23)c(C)n1C,147*,151*,177*,8,-7,-3,14,8
COc1cc(C(=S)N2CCN(c3ccccc3Cl)CC2)cc(O)c1O,25,14,58*,-11,6,-3,34*,71*
